# Measurements as given in PubChem BioAssay (EPA / NIEHS).
# Records with an inconclusive call do not appear. Some structures have more than one record in an assay (separate samples or runs), and their calls can disagree. Active and inactive are the calls of the source. How the source made its calls: active means hit-call score of the fitted dose curve at least 0.9, where 1 is the maximum; inconclusive means response in the unintended direction; inactive means score below 0.9.
# Biological target: human Acetylcholinesterase (AChE), ACHE (gene 43) (UniProt P22303)
# Sequence (P22303 whole entry, looked up): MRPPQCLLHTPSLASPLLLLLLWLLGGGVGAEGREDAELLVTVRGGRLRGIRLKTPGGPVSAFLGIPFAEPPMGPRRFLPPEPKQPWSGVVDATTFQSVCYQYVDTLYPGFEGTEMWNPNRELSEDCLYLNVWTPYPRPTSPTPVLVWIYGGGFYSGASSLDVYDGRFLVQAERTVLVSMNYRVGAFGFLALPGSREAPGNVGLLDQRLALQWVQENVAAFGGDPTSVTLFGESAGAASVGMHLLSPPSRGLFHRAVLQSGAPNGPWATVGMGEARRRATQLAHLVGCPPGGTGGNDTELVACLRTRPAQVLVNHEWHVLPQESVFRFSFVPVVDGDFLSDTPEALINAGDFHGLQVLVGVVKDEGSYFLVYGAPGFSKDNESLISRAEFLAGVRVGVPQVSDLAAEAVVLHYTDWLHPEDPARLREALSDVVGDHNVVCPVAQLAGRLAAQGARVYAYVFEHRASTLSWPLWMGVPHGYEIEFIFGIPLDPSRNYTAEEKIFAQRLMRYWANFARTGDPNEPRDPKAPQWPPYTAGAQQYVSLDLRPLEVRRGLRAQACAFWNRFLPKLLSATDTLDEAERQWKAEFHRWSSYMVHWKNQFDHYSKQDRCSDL
# Assay: NVS_ENZ_hAChE: NovaScreen (NVS) Enzymatic Assay for human Acetylcholinesterase (AChE) (AID 2283129)
# Method in brief: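 Actives from a duplicate single-point screen (25 uM) were followed up in concentration series. Enzyme activity read by absorbance (colorimetric) 0.33 hour after dosing, cell-free, normalized to DMSO, with loss of signal scored.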
Compound,outcome,AC50
CCCCC(CC)COC(=O)CCCCCCCC(=O)OCC(CC)CCCC (stereo unspecified),inactive,–
CNS(=O)(=O)c1cc(C(=O)N2CCC(CCN3C4CCC3CC(n3c(C)nc5ccccc53)C4)(c3cccc(F)c3)CC2)c(Cl)cc1F (stereo unspecified),inactive,–
O=C(OC[C@H]1O[C@@H](OC(=O)c2cc(O)c(O)c(OC(=O)c3cc(O)c(O)c(O)c3)c2)[C@H](OC(=O)c2cc(O)c(O)c(OC(=O)c3cc(O)c(O)c(O)c3)c2)[C@@H](OC(=O)c2cc(O)c(O)c(OC(=O)c3cc(O)c(O)c(O)c3)c2)[C@@H]1OC(=O)c1cc(O)c(O)c(OC(=O)c2cc(O)c(O)c(O)c2)c1)c1cc(O)c(O)c(OC(=O)c2cc(O)c(O)c(O)c2)c1,–,0.644 µM (active)
O=c1[nH]c2ccc(S(=O)CCN3CCC(Cc4ccc(F)cc4)CC3)cc2o1 (stereo unspecified),–,3.71 µM (active)
COc1cccc(-c2ccc(/C=C\CN3CCCCCC3)cc2Cl)c1,–,22.6 µM (active)
O=C(O)Cc1cc(I)c(Oc2cc(I)c(O)c(I)c2)c(I)c1,–,2.92 µM (active)
O=C1c2c(O)cccc2Cc2cccc(O)c21,–,0.484 µM (active)
CCCCCOC(C)=O,inactive,–
N=C(N)c1ccc(OCCCCCOc2ccc(C(=N)N)cc2)cc1,–,19.3 µM (active)
O=C(c1ccc(OCCN2CCCCC2)cc1)c1c(-c2ccc(O)cc2)sc2cc(O)ccc12,–,0.0103 µM (active)
COc1ccc(-n2nc(C(F)F)cc2-c2ccc(S(C)=O)cc2)cc1 (stereo unspecified),inactive,–
CCCCCCC(CCCCCCCCCCC(=O)OCC(COC(C)=O)OC(C)=O)OC(C)=O (stereo unspecified),inactive,–
Cn1c(=O)cc(Oc2ccc(F)cc2F)c2cnc(NCC(C)(C)O)nc21,–,17.3 µM (active)
Clc1cc(Cl)c2c(c1)N=C1CCCCCN1C2,–,0.351 µM (active)
COc1ccc2cc(S(=O)(=O)N[C@H](CC(=O)N[C@H](Cc3ccc(CN4[C@H](C)CCC[C@@H]4C)cc3)C(=O)N(C)C(C)C)c3ccc4c(c3)OCO4)ccc2c1,inactive,–
CCOC(=O)CCC(=O)OCC,inactive,–
CS(=O)(=O)c1ccc([C@@H](CC2CCCC2)C(=O)Nc2cnccn2)cc1Cl,inactive,–

Compound,outcome,AC50
COc1cc(C(C)C)c2c(c1)S(=O)(=O)N(COc1cc(=O)n3cccc(OCCN4CCCCC4)c3n1)C2=O,–,5.52 µM (active)
CCc1nc(N)nc(N)c1-c1ccc(Cl)cc1,inactive,–
CS(=O)(=O)c1ccc([C@@H](C[C@H]2CCC(=O)C2)C(=O)Nc2cnccn2)cc1Cl,inactive,–
NC(=O)N(O)[C@@H]1C=C[C@H](Oc2cccc(Oc3ccc(F)cc3)c2)C1,inactive,–
CCOC(=O)O[C@H](C)OC(=O)c1ccc2c(c1)cc(C(=O)NC1CCN(C(C)C)CC1)n2Cc1cc(-c2ccc(Cl)s2)on1,–,5.36 µM (active)
CC/C(=C(\c1ccccc1)c1ccc(OCCN(C)C)cc1)c1ccccc1,–,17 µM (active)
c1ccc2c(c1)Cc1ccccc1-2,inactive,–
CCCCCCOC(=O)CC(CC(=O)OCCCCCC)(OC(=O)CCC)C(=O)OCCCCCC,inactive,–
NCc1cccc(C2CCN(C(=O)c3ccc(C#Cc4ccccc4F)o3)CC2)c1,–,25 µM (active)
Nc1ccc2c(c1)C(=O)c1ccccc1C2=O,inactive,–
CC[C@H]1CC[C@H](NCc2cc3c(cc2OC)[C@H]2C[C@H]2C(=O)N3C)[C@H](c2ccccc2)N1,–,20.5 µM (active)
O=C1c2ccccc2C(=O)N1CCc1noc(-c2ccc(CN3CCCCCC3)s2)n1,–,13.8 µM (active)
c1ccc2c(c1)-c1cccc3c1c-2cc1ccccc13,inactive,–
COCCOc1cc2cc(C(=O)NC3CCN(C(C)C)CC3)n(CC(=O)Nc3ccc(Cl)cn3)c2cn1,–,29 µM (active)
CCOC(=O)c1ccc(C2CCC(NC[C@H](O)COc3ccc(O)c(NS(C)(=O)=O)c3)CC2)cc1 (stereo partly specified),–,23.4 µM (active)
CN(C)C(=O)NC1(c2ccccc2)CCN(CCC[C@]2(c3ccc(Cl)c(Cl)c3)CCCN(C(=O)c3ccccc3)C2)CC1,–,5.13 µM (active)

# Biological target: human AMP-activated Protein Kinase, alpha 1 (AMPKa1), PRKAA1 (gene 5562) (UniProt Q13131)
# Sequence (Q13131 whole entry, looked up): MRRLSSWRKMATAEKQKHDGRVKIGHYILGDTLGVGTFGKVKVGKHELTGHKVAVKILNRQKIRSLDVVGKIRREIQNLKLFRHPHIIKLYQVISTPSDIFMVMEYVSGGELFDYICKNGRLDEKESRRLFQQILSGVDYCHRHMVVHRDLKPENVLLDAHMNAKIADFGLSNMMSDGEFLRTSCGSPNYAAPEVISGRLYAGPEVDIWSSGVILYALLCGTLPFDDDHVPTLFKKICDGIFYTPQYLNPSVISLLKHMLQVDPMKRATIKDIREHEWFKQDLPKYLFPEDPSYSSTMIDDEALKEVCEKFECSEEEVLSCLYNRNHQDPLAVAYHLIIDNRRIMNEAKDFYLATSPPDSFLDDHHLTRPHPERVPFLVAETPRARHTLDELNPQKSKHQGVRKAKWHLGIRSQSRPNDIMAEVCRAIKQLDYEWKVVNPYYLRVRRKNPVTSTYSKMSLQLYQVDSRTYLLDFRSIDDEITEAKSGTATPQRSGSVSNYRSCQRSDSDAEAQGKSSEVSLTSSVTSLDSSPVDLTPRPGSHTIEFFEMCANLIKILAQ
# Assay: NVS_ENZ_hAMPKa1: NovaScreen (NVS) Enzymatic Assay for human AMP-activated Protein Kinase, alpha 1 (AMPKa1) (AID 2283130)
# Method in brief: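 Compounds were screened in duplicate at 25 uM, and those reaching ~30% inhibition were titrated up to 50 uM. The enzyme was recombinant human AMPKα1, and kinase turnover was read by fluorescence/mobility shift 1 h post-dosing as loss of signal versus DMSO.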
Compound,AC50,outcome
CNS(=O)(=O)c1cc(C(=O)N2CCC(CCN3C4CCC3CC(n3c(C)nc5ccccc53)C4)(c3cccc(F)c3)CC2)c(Cl)cc1F (stereo unspecified),36 µM (active),–
Cc1ccc(N)cc1O,–,inactive
COc1cccc(-c2ccc(/C=C\CN3CCCCCC3)cc2Cl)c1,34.6 µM (active),–
CC1=C(/C=C/C(C)=C/C=C/C(C)=C/CO)C(C)(C)CCC1,–,inactive
O=C(c1ccc(OCCN2CCCCC2)cc1)c1c(-c2ccc(O)cc2)sc2cc(O)ccc12,18.9 µM (active),–
CC(C)CC(C)(O)C#CC(C)(O)CC(C)C (stereo unspecified),–,inactive
CCCCCCCCCCCCc1ccccc1,–,inactive
C/C=C/C=C/C(=O)O,–,inactive
O=C1O[C@H]([C@@H](O)CO)C(O)=C1O,–,inactive
CC/C(=C(\c1ccccc1)c1ccc(OCCN(C)C)cc1)c1ccccc1,25.4 µM (active),inactive
O=C1c2ccccc2C(=O)N1CCc1noc(-c2ccc(CN3CCCCCC3)s2)n1,–,inactive
CN(C)C(=O)NC1(c2ccccc2)CCN(CCC[C@]2(c3ccc(Cl)c(Cl)c3)CCCN(C(=O)c3ccccc3)C2)CC1,–,inactive
